Measured values as given in PubChem BioAssay.
“And” between values parts separate entries of the source, which are not always exact repeats. Equal entries are not always repeated. Unmarked numbers belong to inactive results. How the calls were made is not given here.

Tests used:
[1] = system: Botulinum neurotoxin type F light chain protease (Clostridium botulinum); assay: Botulinum neurotoxin type F light chain protease inhibition, multiplex microsphere flow cytometry, validation set (AID 588459); settings: multiplex microsphere protease substrate cleavage assay, at 10 µM, hits give high values
[2] = target: Botulinum neurotoxin type A (Clostridium botulinum) (UniProt P0DPI0); assay: BoNT/A light chain protease inhibitors, biochemical, multiplex microsphere flow cytometry, validation set (AID 588460); settings: at 10 µM, hits give high values
[3] = target: Lethal factor (Bacillus anthracis) (UniProt P15917); assay: Lethal factor protease inhibitors, Bacillus anthracis, multiplex microsphere cleavage assay, validation set (AID 588461); settings: flow cytometry, at 10 µM, hits give high values

Row | SMILES | inhibition [1] | inhibition [2] | inhibition [3]
1 | CC(C)CC(=O)Nc1ccc2oc(-c3ccncc3)nc2c1 | 1.4% | 0.3% | -2.1%
2 | CC(=O)Oc1c2occc2cc2ccc(=O)oc12 | -2.4% | -1% | -7.3%
3 | COc1c(O)ccc2c1CN1CCc3cc4c(cc3C1C2)OCO4 (stereo unspecified) | -8.1% | -2.1% | -16.1%
4 | CCC(C(=O)OCCN(CC)CC)c1ccccc1 (stereo unspecified) | 2.4% | 0.3% | 3.3%
5 | COc1cccc(OC2OC3COC(C)(C)OC3C(O)C2NC(C)=O)c1 (stereo unspecified) | -0.8% | 0.2% | 0.5%
6 | O=C(O)/C=C/c1cccc(OCc2ccccc2)c1 | -2.1% | -0.9% | 3.3%
7 | Cc1ncc([N+](=O)[O-])n1CC(C)O (stereo unspecified) | -0.2% | 1.1% | 0.3%
8 | COc1cccc(OC)c1C(=O)NCCSC1CCCCC1 | 1.4% | 0% | 5.6%
9 | CN(C)C(=O)CCCCCCCCC(=O)N(C)C | -2.7% | -0.9% | -5.5%
10 | CN1/C(=C\C=Nc2ccccc2)C(C)(C)c2ccccc21 | -1.1% | 0.8% | -0.6%
11 | O=C(Cc1ccccc1)NNC(=O)Cc1ccccc1 | 0.3% | 1.7% | -1.2%
12 | CCN(CC)CCOC(=O)C(c1ccccc1)c1ccccc1 | 1.8% | -1.6% | -3.7%
13 | Nc1ccc2cn[nH]c2c1 | -8.4% | -2.9% | -16.3%
14 | COc1cccc2c(O)cc(=O)n(C)c12 | -7.7% | -0.5% | -8.1%
15 | O=C(/C=C/c1ccco1)Nc1ccccc1C(=O)O | 0.9% | -0.2% | 1.7%
16 | O=Cc1ccccc1Oc1ccccc1 | 0.2% | -2.2% | -0.3%
17 | COc1cc2c(cc1OC)C(c1cc3ccccc3oc1=O)=NC(C)(C)C2 | 0.9% | 0% | 0%
18 | CN(C)c1ccc(Nc2c3c4c(cccc4n(C)c2=O)C(=O)c2ccccc2-3)cc1 | -13.5% | -3.2% | -18.1%
19 | COc1cc(C)nc(-n2nc(C)cc2OC)n1 | 0.2% | -1.5% | -4.9%
20 | NCCc1ccc(O)c(O)c1 | -6.2% | -3.5% | -8.7%
21 | O=C(O)COc1ccc2occ(C(=O)c3ccccc3)c2c1 | -1.3% | 0.2% | 4.6%
22 | CN1CCC(OC(c2ccccc2)c2ccccc2)CC1 | -0.8% | -0.5% | -5.1%
23 | COc1ccc(CCN(C)CC(=O)Nc2cc(C)nc3ccccc23)cc1OC | 0.4% | 0.9% | -1.4%

Row | SMILES | inhibition [1] | inhibition [2] | inhibition [3]
24 | CCCNCC(O)COc1ccccc1C(=O)CCc1ccccc1 (stereo unspecified) | 1.5% | 0% | -1.2%
25 | Cc1nc2ccccc2c(=O)n1N | 4.9% | 0.7% | -5.7%
26 | Fc1cc(F)cc(NC(=S)NCCCN2CCOCC2)c1 | 0.9% | -0.7% | -2.9%
27 | COc1ccc(C2C(C#N)=C(N)Oc3cc(C)[nH]c(=O)c32)c(OC)c1OC (stereo unspecified) | 1.9% | 0.1% | 0.8%
28 | O=C1C(Cc2c[nH]c3ccccc23)NC(=S)N1Cc1ccccc1 (stereo unspecified) | -0.2% | 0.3% | -1.8%
29 | Nc1ccc(C(=O)O)c(O)c1 | -4.5% and 1.6% | -0.4% and -0.2% | -12% and -5.3%
30 | CN(C)c1nc(N(C)C)nc(N(C)C)n1 | 6.4% | 2.6% | -4.2%
31 | NS(=O)(=O)c1cc2c(cc1Cl)NC(C(Cl)Cl)NS2(=O)=O (stereo unspecified) | -0.3% | 0.1% | -3%
32 | COc1ccc(C2C3=C(CC(C)(C)CC3=O)N(C)C3=C2C(=O)CC(C)(C)C3)cc1 | 2% | 0.4% | -5.6%
33 | CCOc1ccccc1OCCOc1ccc(F)cc1 | 0.7% | -1.2% | 6.2%
34 | CC1(C)CC(=O)c2cc(O)ccc2O1 | 2% | 0.1% | -2.1%
35 | Nc1nc2c(ncn2COC(CO)CO)c(=O)[nH]1 | -0.4% | -1.1% | -4.8%
36 | CCC(C)NCCOCCOc1ccc(Cl)cc1Br (stereo unspecified) | 0.5% | 0.2% | -2.1%
37 | Cc1cnc(C(=O)N2CCCC(C(=O)c3ccc(Cl)cc3C)C2)cn1 (stereo unspecified) | 1.4% | 0.4% | -0.9%
38 | C[C@@H]1C[C@H]2[C@@H]3CCC4=CC(=O)C=C[C@]4(C)[C@@]3(F)[C@@H](O)C[C@]2(C)[C@@]1(O)C(=O)COP(=O)(O)O | 2.6% | 0.2% | 0.9%
39 | O=C(O)c1cccnc1Nc1cccc(C(F)(F)F)c1 | 1.8% | 0.3% | -3.9%
40 | CC(C)CCn1c(N2CCc3ccccc3C2)nc2c1c(=O)[nH]c(=O)n2C | -1.6% | 0.3% | 4%
41 | NNC(=O)c1cc(O)c(O)c(O)c1 | -3.2% | -1% | -2.8%
42 | CCOC(=O)N1CCN(Cc2nc(Cc3cccc(F)c3)no2)CC1 | 1.3% | 0% | 3.3%
43 | CC1(C)CC(NC(=O)C23CCC(C)(C(=O)C2=O)C3(C)C)CC(C)(C)N1 (stereo unspecified) | 2.9% | -0.7% | -4.5%
44 | COc1cc(OC)c(-c2nc3cnccc3n2C)cc1OC | -2.3% | -1.9% | -1.6%
45 | COc1cc(C(=O)Nc2cccc(-c3nnc(-c4ccco4)o3)c2)ccc1OC(C)=O | 3.1% | 2.1% | 0.6%
46 | O=C(NCCN1CCN(c2ccccc2)CC1)c1cccc(Br)c1 | -4.4% | -2.3% | -6.4%

Row | SMILES | inhibition [1] | inhibition [2] | inhibition [3]
47 | CC(C)C(CCN1C(=O)CCC1=O)C1CCOC(C)(C)C1 (stereo unspecified) | 3% | 0.5% | 0.7%
48 | CC(=O)CCc1c(C)c2cccc(C)c2[nH]c1=O | 4.3% | 0.8% | -3.4%
49 | COc1ccc(-c2[nH]ncc2C=O)cc1OC | -3.5% | -0.8% | -2.5%
50 | O=C(O)c1ccc(OCCn2ccnc2)cc1 | 2.9% | -0.2% | -0.6%
51 | CC(C)Cc1cc(C(=O)N2CCC(N3CCC(C(=O)N4CCCC4)CC3)CC2)n[nH]1 | -0.1% | -2% | -0.4%
52 | CCN(CCCCCN(C)C)Cc1cc2ccccc2o1 | 4.7% | -1.1% | 8.8%
53 | C=C(C)COc1ccc(-c2nc(N)ncc2-c2ccc(OC)cc2)c(O)c1 | 2.8% | 1.4% | -5.3%
54 | CSCCC(NC(=O)/C(=C/c1ccc2c(c1)OCO2)NC(=O)c1cccc([N+](=O)[O-])c1)C(=O)O (stereo unspecified) | -1.7% | 0.6% | -9.5%
55 | COc1cccc(OC)c1C(=O)Nc1nc2ccc([N+](=O)[O-])cc2s1 | 7.7% | 3.3% | 7.5%
56 | CCOC(=O)N1CCc2[nH]c3ccc(C)cc3c2C1 | -1.2% | -1.6% | 1.9%
57 | CC(CCc1ccccc1)NCC(O)c1ccc(O)c(C(N)=O)c1 (stereo unspecified) | -1% | -1.4% | 0.1%
58 | CN1CCc2cccc3c2[C@H]1Cc1ccc(O)c(O)c1-3 | – | -6.5% | -33.9%
59 | C[C@H](CS)C(=O)N1CCC[C@H]1C(=O)O | – | – | -1.8%
60 | Cc1cccc2c(C(=O)O)cc(-c3cccnc3)nc12 | -2.3% | -0.5% | -6.1%
61 | CC(=O)/C=C/c1ccc(C)o1 | 3.8% | 0.9% | 3%
62 | CCS(=O)(=O)CCn1c([N+](=O)[O-])cnc1C | 2.2% | 0.7% | 3.7%
63 | COC(=O)CN1C(=S)N(c2ccc(F)cc2)C(=O)C1CC(=O)Nc1ccccc1 (stereo unspecified) | -5.7% | -2% | -5.6%
64 | Cc1cnc(NC(=O)C2=C(O)c3ccccc3S(=O)(=O)N2C)s1 | – | – | 1.4%
65 | COC(=O)c1ccccc1NC(=O)NCc1ccccc1 | 2.7% | 0.1% | 0.8%
66 | Cc1ccccc1C(=O)Nc1ccccc1C(=O)NCC(C)C | -5.7% | -0.4% | 1.2%
67 | NS(=O)(=O)c1ccc(CNC(=O)c2cc(-c3ccccc3)nc3ccccc23)cc1 | 0.5% | 0.4% | -4.8%
